Inhibition data for 92 molecules are collected here from PubChem BioAssay AID2315 (National Center for Advancing Translational Sciences (NCATS), 2010).

Out of some 290,000 compounds screened, about 27,000 (9.3%) were called active. No stated cut-off is given here; in the data, active means inhibition mostly above about 28% (no sharp cut-off); inactive means mostly below about 43%. Only a selection was taken, and actives are over-represented in it overall.

This experiment is described as follows: A qHTS for Small Molecule Inhibitors of Shiga Toxin. Further: 0% is about no effect. The note with it: Vero cells, Shiga toxin protein synthesis inhibition reporter; at 38.7 µM, stronger effect = higher value. Background: qHTS replaces the single test concentration by a dilution series.
Regarding `CC(C)/C=N/NC(=O)c1cc(Br)ccc1O`, the inhibition was 30.6% (inactive).

In the case of `O=C(N/C(=C\c1ccc(F)cc1)C(=O)N1CCCCCC1)c1ccccc1`, the inhibition was -12.7% (inactive).

`CS(=O)(=O)c1sc2nc(-c3ccccc3)cc(-c3ccccc3)c2c1N`: the inhibition is -3.26% (inactive).

Consider `COc1ccc(CCNC(=O)C2CCCN(S(=O)(=O)c3ccc(OC)cc3)C2)cc1` (configuration not stated), for which the inhibition is 2.44% (inactive).

As for `COc1ccc(C(C)=O)cc1COc1ccc(Cl)c(C)c1`, the inhibition is 7.61% (inactive).

As for `Cc1cccc(C(=O)OC(C)CN2CCCC2)c1` (configuration not stated), the inhibition was 5.97% (inactive).

As for `CCc1cccc(C)c1N1C(=O)CN(Cc2ccccc2)C1=S`, the inhibition is -3.04% (inactive).

On to `FC(F)(F)c1ccnc(Oc2ccc(C3=NCCS3)cc2)c1`, for which the inhibition was 64.7% (active).

On to `COC(=O)c1cc(OCC(=O)NC2CCCc3ccccc32)cc(C(=O)OC)c1` (configuration not stated), for which the inhibition is -5.73% (inactive).

Turning to `CCN(CC)C(=O)c1sc2nc(-c3ccccc3)ccc2c1N`, the inhibition was 165% (active).

On to `COc1ccc(CNC(=O)c2cc(=O)c3c(C)cc(C)cc3o2)cc1`, for which the inhibition was -1.33% (inactive).

Regarding `Cc1cccc(OCC(=O)NCCNC(=O)c2cccnc2)c1`, the inhibition is -6.35% (inactive).

In the case of `CCCC(=O)Nc1c(O)c2ccccc2[nH]c1=O`, the inhibition was 25.5% (inactive).

For the molecule `O=C1CC(c2ccccc2)=NN1c1ccc([N+](=O)[O-])cc1`, the inhibition was 55% (active).

On to `CCc1ccc(-c2nnn(Cc3nc4ccccc4s3)n2)cc1`, for which the inhibition was 81% (active).

With `COc1ccccc1CN1CC(C(=O)NCCc2cn[nH]c2)CCC1=O` (configuration not stated), the inhibition is 22% (inactive).

In the case of `CCOC(=O)c1nc(Nc2ccc(C(=O)OC)cc2)c2ccccc2n1`, the inhibition was 17% (inactive).

Turning to `COc1ccccc1OCC(=O)O/N=C(\N)c1ccccn1`, the inhibition was 55.8% (active).

Take `COc1ccc2c(c1)C(NS(=O)(=O)OCC(Cl)(Cl)Cl)CCC2` (configuration not stated): the inhibition was -7.98% (inactive).

For the molecule `Cc1nc(C)c(-c2nnc(-c3cccc(S(=O)(=O)N(C)C)c3)o2)cc1C(=O)NN`, the inhibition was 3.74% (inactive).

With `O=C(NCC1CC1)C1(C(F)(F)F)C/C(=C\CCO)CCCO1` (configuration not stated), the inhibition is 2.98% (inactive).

Consider `Cc1ccc(NS(=O)(=O)c2c(C)[nH]c(C)c2C(=O)N2CCCCC2)c(C)c1`, for which the inhibition was -1.7% (inactive).

As for `CN1CCc2ccccc2C1Cc1ccccc1NC(=O)c1sc2ccccc2c1Cl` (configuration not stated), the inhibition was -2.62% (inactive).

Consider `O=C(Cc1ccccc1Cl)N1CCN(c2ccccn2)CC1`, for which the inhibition was 7.93% (inactive).

With `O=C(Nc1nc(-c2ccc3c(c2)OCO3)cs1)c1ccncc1`, the inhibition is 42.9% (inactive).

As to `COc1ccc(CCc2nc(-c3cccs3)no2)cc1`, the inhibition was 120% (active).

As for `Cc1cccc(OCCC(=O)Nc2ccccc2C(N)=O)c1`, the inhibition is 5.43% (inactive).

For `CCCc1nc(NCc2ccc3c(c2)OCO3)c2nnn(Cc3ccccc3Cl)c2n1`, the inhibition was 7.73% (inactive).

In the case of `CCOC(=O)c1[nH]c2c(c1-c1ccccc1)C(=O)CC(c1ccc(Cl)cc1)C2` (configuration not stated), the inhibition is -7.73% (inactive).

As to `COc1cccc(CNc2nc(C(F)(F)F)nc3ccccc23)c1`, the inhibition is -1.59% (inactive).

In the case of `CN1C(=O)/C(=C\c2cc(Br)cs2)c2ccccc21`, the inhibition is 76.4% (active).

`COc1ccccc1OCc1nc2ccccc2s1`: the inhibition is 63.5% (active).

As for `COc1ccc(-n2cnc3cc(NCc4ccco4)ccc32)cc1`, the inhibition was 66.3% (inactive).

As to `O=C(CSc1cccc[n+]1[O-])c1ccc(-c2ccccc2)cc1`, the inhibition is 142% (active).

On to `CCCCCCn1cc(C(=O)O)c(=O)c2cc(F)c(N3CCCCC3)cc21`, for which the inhibition was 33.7% (inactive).

Consider `COc1ccc(C2=NOC(COC(=O)c3ccc4ccccc4n3)C2)cc1` (configuration not stated), for which the inhibition was 22.8% (inactive).

In the case of `COc1cccc2c(N/N=C/c3ccco3)cc(C)nc12`, the inhibition is 63.5% (inactive).

In the case of `Cc1cnc(C(=O)N2CCCC(N3CCN(c4ccccc4F)CC3)C2)cn1` (configuration not stated), the inhibition was -6.28% (inactive).

`Cc1ccc(S(=O)(=O)N(C)CC(=O)NCCc2c[nH]c3ccccc23)cc1`: the inhibition is -2.21% (inactive).

Turning to `COc1cc(/C=N\Nc2ccc([N+](=O)[O-])cn2)ccc1OCC(=O)O`, the inhibition is 31.3% (inactive).

Regarding `CC(C)Oc1ccc(/C=C(\NC(=O)/C=C/c2ccco2)C(=O)NCCc2nc3ccccc3[nH]2)cc1`, the inhibition was 14.2% (inactive).

For `COc1ccc(C(=O)/C=C/Nc2ccccn2)cc1`, the inhibition was -2.27% (inactive).

In the case of `COc1ccc2c(c1)CCc1c(C(=O)N3CCc4ccccc4C3)noc1-2`, the inhibition was 26.1% (inactive).

In the case of `O=C(Nc1ccncc1)c1cc2ccccc2o1`, the inhibition is 57.4% (active).

As to `Cc1ccccc1OCC(=O)Nc1nc(C)c(C(=O)N(C)C)s1`, the inhibition was 13.1% (inactive).

With `Nc1nnnn1/N=C/c1cccs1`, the inhibition was -9.54% (inactive).

Turning to `Cc1cc(=O)n2nc(N3CCCC(C(=O)NCc4ccc(Cl)cc4)C3)sc2n1` (configuration not stated), the inhibition was -10.3% (inactive).

Consider `O=C(c1ccc2c(c1)OCO2)N1CCOCC1`, for which the inhibition is 1.95% (inactive).

For `S=C(NNC(=S)NC1CC2C=CC1C2)NC1CC2C=CC1C2` (configuration not stated), the inhibition is 18.6% (inactive).

As to `COc1ccnc2c1c(=O)n(Cc1cccc(F)c1)c(=O)n2C`, the inhibition is -2.76% (inactive).

As for `COC(=O)COc1ccc2c(=O)c(Oc3ccccc3Br)coc2c1`, the inhibition was -7.5% (inactive).

As to `Cc1cc(S(=O)(=O)NC2CCCC2)ccc1-n1cnnn1`, the inhibition is -8.85% (inactive).

On to `COc1ccc(-c2nc(CS(=O)(=O)CC(=O)NCc3cccc(Br)c3)c(C)o2)cc1`, for which the inhibition is 4.36% (inactive).

Turning to `Cc1c(C(=O)NCCN(C)C)oc2ccc(S(=O)(=O)N3CCCC3)cc12`, the inhibition is -2.78% (inactive).

As to `COc1ccccc1-n1cnc2cc(C(=O)NCC3CCCO3)ccc21` (configuration not stated), the inhibition was -4.06% (inactive).

As to `COc1ccc(C(C)NC(=O)C23CC4CC(CC(C4)C2)C3)cc1` (configuration not stated), the inhibition is -10.2% (inactive).

Turning to `COc1ccc(-c2cc(C(=O)NC(Cc3c[nH]c4ccccc34)C(=O)O)c(C)o2)cc1OC` (configuration not stated), the inhibition is 29.3% (active).

On to `O=C(Nc1ccccc1)Nc1ccccc1C(=O)NCc1ccco1`, for which the inhibition is 17.2% (inactive).

As for `Cc1ccc(F)c(NC(=O)CCOc2ccccc2C)c1`, the inhibition was 2.89% (inactive).

In the case of `C[C@H]1CCC[C@@]2(C)CCCC[C@]12O`, the inhibition was 12.1% (inactive).

For the molecule `CC(=O)Nc1ccc(-c2cn3cccnc3n2)cc1`, the inhibition was 52.4% (active).

`Cc1cccc(NS(=O)(=O)c2cc(Cl)ccc2Cl)n1`: the inhibition is 2.75% (inactive).

As to `O=C(C1CC(=O)N(c2ccc(F)cc2)C1)N1CCN(c2ccccc2)CC1` (configuration not stated), the inhibition is -5.65% (inactive).

With `Cc1cc(C)nc(N2CCC(C(=O)Nc3ccc4c(c3)OCCO4)CC2)n1`, the inhibition was 51.5% (inactive).

On to `O=C(CNC(=O)C1COc2ccccc2O1)N/N=C/c1cc(Br)c(O)c(Br)c1` (configuration not stated), for which the inhibition is -3.37% (inactive).

With `CC1(C)NC(=O)N(CC(=O)Nc2cc(C(F)(F)F)cc(C(F)(F)F)c2)C1=O`, the inhibition is 10.9% (inactive).

Regarding `COC(=O)c1c(NC(=O)c2ccc(S(=O)(=O)N3CCOCC3)cc2)sc2c1CCN(C(C)C)C2`, the inhibition is -17.4% (inactive).

`Cc1cccc(NC(=O)Nc2nnc(-c3ccccc3)o2)c1`: the inhibition was -5.35% (inactive).

As for `CCn1ccnc1CN(C)Cc1nc(-c2ccc3c(c2)OCO3)no1`, the inhibition is 50.1% (active).

Turning to `C/C(CC(=O)NC(C)(C)C)=N\NC(=O)c1ccco1`, the inhibition was 70.6% (active).

On to `CC(NC(=O)Nc1cccc([N+](=O)[O-])c1)c1ccc2c(c1)OCO2` (configuration not stated), for which the inhibition is 6.02% (inactive).

For the molecule `O=C(NCc1ccc2c(c1)OCO2)C(=O)NCC1OCCN1S(=O)(=O)c1ccc(F)cc1` (configuration not stated), the inhibition was -4.86% (inactive).

As for `Cc1ccc(NC(=O)C(CC(=O)O)C2CCCO2)c(C)c1` (configuration not stated), the inhibition is -1.94% (inactive).

`O=C(CC1N=C2c3ccccc3N=C(SCc3ccccc3Cl)N2C1=O)NCc1ccco1` (configuration not stated): the inhibition was 38.1% (active).

Turning to `CC(C)c1ccc(S(=O)(=O)N2CCC3(CC2)OCCO3)cc1`, the inhibition was -8.25% (inactive).

In the case of `COCCN(C(=O)C(C)C)c1nnc(-c2ccc(C(C)(C)C)cc2)s1`, the inhibition is 24.3% (inactive).

For the molecule `COc1ccc(-c2cc(=O)oc3cc(OCC(=O)N(C)C4CCS(=O)(=O)C4)ccc23)cc1` (configuration not stated), the inhibition is -5.59% (inactive).

Take `CCOC(=O)Cc1csc(NC(=O)Nc2ccccc2)n1`: the inhibition was 46.4% (inactive).

On to `Cc1cccn2c(=O)c3cc(C(=O)NCC4CCCO4)c(=N)n(Cc4ccc(F)cc4)c3nc12` (configuration not stated), for which the inhibition is -2.34% (inactive).

Regarding `Cc1ccccc1N1CC(c2nc3ccccc3[nH]2)CC1=O` (configuration not stated), the inhibition is -11.9% (inactive).

Regarding `C=C(C)CSc1nc(N)c2c3c(sc2n1)CCC3`, the inhibition is 77.1% (active).

In the case of `COc1ccc(C2=NS(=O)(=O)N(C)C(C(=O)NC(C)c3ccccc3)=C2)cc1` (configuration not stated), the inhibition is 10.4% (inactive).

As to `Cc1ccc(SCCN2C(=O)NC(C)(C)C2=O)cc1`, the inhibition is 5.57% (inactive).

Take `O=S(=O)(NCCc1ccc(Cl)cc1)c1cccs1`: the inhibition was 10.5% (inactive).

In the case of `CCn1c(C)c(C)c2cc(C(=O)N3CCN(c4cccc(C)c4C)CC3)ccc21`, the inhibition was -9.52% (inactive).

Consider `COC(=O)c1ccc(NC(=O)c2ccccc2NS(=O)(=O)c2ccccc2)cc1`, for which the inhibition was 5.81% (inactive).

Consider `COC(=O)CN1C(=O)[C@H]2[C@@H](/C=C/c3ccccc3)N3C(=O)CN(CC4CC4)C(=O)[C@@]3(Cc3ccccc3)[C@H]2C1=O`, for which the inhibition is -11.8% (inactive).

In the case of `COC(=O)c1[nH]c2ccc(Br)cc2c1NC(=O)Oc1ccccc1`, the inhibition is 51.9% (active).

For `COC(=O)c1cc(S(=O)(=O)N2CCN(c3cc(C)ccc3C)CC2)c[nH]1`, the inhibition was -9.79% (inactive).

Turning to `CCOC(=O)C1=C(c2ccccc2)NC(=O)NC1c1cc(OCC)c(O)c([N+](=O)[O-])c1` (configuration not stated), the inhibition is -6.05% (inactive).

Consider `COc1ccc2c(Cl)c(C(=O)NCc3ccco3)sc2c1`, for which the inhibition was 93.2% (active).

With `COC(=O)[C@@H]1CC(O)CN1C(=O)C12CC3CC(CC(C3)C1)C2` (some centres not stated), the inhibition was 4.2% (inactive).

For orientation: inhibition means the change of the read-out against control, counted positive when it falls.
